This excerpt belongs to a sample that is enriched for the strongest signals.
Tests used:
Test in all cases: glycan array binding signal (z-score within array); higher = stronger binding
Settings in all cases: glycan notation: IUPAC condensed, linker removed
[1] = molecular target: GlcNAc(b1-3)Gal(b1-4)GlcNAc(b1-3)Gal(b1-4)GlcNAc(b1-3)Gal(b1-4)GlcNAc(b1-3)Gal(b1-4)GlcNAc(b1-2)Man(a1-3)[GlcNAc(b1-3)Gal(b1-4)GlcNAc(b1-3)Gal(b1-4)GlcNAc(b1-3)Gal(b1-4)GlcNAc(b1-3)Gal(b1-4)GlcNAc(b1-2)Man(a1-6)]Man(b1-4)GlcNAc(b1-4)[Fuc(a1-6)]GlcNAc
Method in brief: (§1)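 Glycan array binding is given as a within-array Z-score, which can be read as non-binding when negative. The arrays, 3228 of them, came from the Consortium for Functional Glycomics database and were retained only where the protein sequence was available. Z-scores were averaged across arrays of the same protein sequence at different concentrations or buffers and across linkers.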

[2] = molecular target: GlcNAc(b1-3)Gal(b1-4)GlcNAc(b1-3)Gal(b1-4)GlcNAc(b1-3)Gal(b1-4)GlcNAc(b1-3)Gal(b1-4)GlcNAc(b1-2)[GlcNAc(b1-3)Gal(b1-4)GlcNAc(b1-3)Gal(b1-4)GlcNAc(b1-3)Gal(b1-4)GlcNAc(b1-3)Gal(b1-4)GlcNAc(b1-6)]Man(a1-6)[GlcNAc(b1-3)Gal(b1-4)GlcNAc(b1-3)Gal(b1-4)GlcNAc(b1-3)Gal(b1-4)GlcNAc(b1-3)Gal(b1-4)GlcNAc(b1-2)Man(a1-3)]Man(b1-4)GlcNAc(b1-4)[Fuc(a1-6)]GlcNAc
Method in brief: as §1

[3] = molecular target: Man(a1-3)[Man(a1-6)]Man(a1-6)[Man(a1-3)]Man(b1-4)GlcNAc(b1-4)GlcNAc
Method in brief: as §1

[4] = molecular target: Man(a1-3)[Man(a1-6)]Man(b1-4)GlcNAc(b1-4)[Fuc(a1-6)]GlcNAc
Method in brief: as §1

[5] = molecular target: Neu5Ac(a2-3)Gal(b1-3)[Neu5Ac(a2-6)]GlcNAc(b1-3)[Fuc(a1-3)[Gal(b1-4)]GlcNAc(b1-6)]Gal(b1-4)Glc
Method in brief: as §1

[6] = molecular target: Neu5Ac(a2-3)Gal(b1-4)GlcNAc(b1-6)GalNAc
Method in brief: as §1

[7] = molecular target: Neu5Ac(a2-3)Gal(b1-4)[Fuc(a1-3)]GlcNAc(b1-6)[Gal(b1-3)]GalNAc
Method in brief: as §1

[8] = molecular target: Neu5Ac(a2-3)[GalNAc(b1-4)]Gal(b1-4)GlcNAc(b1-3)GalNAc
Method in brief: as §1

[9] = molecular target: Neu5Ac(a2-6)Gal(b1-4)GlcNAc(b1-2)Man(a1-3)[GlcNAc(b1-4)][Neu5Ac(a2-6)Gal(b1-4)GlcNAc(b1-2)Man(a1-6)]Man(b1-4)GlcNAc(b1-4)GlcNAc
Method in brief: as §1

[10] = molecular target: Neu5Ac(a2-6)Gal(b1-4)GlcNAc(b1-3)[Neu5Ac(a2-6)Gal(b1-4)GlcNAc(b1-6)]GalNAc
Method in brief: as §1

[11] = molecular target: Neu5Ac(a2-6)GlcNAc(b1-4)GlcNAc(b1-4)GlcNAc
Method in brief: as §1

[12] = molecular target: Neu5Ac(a2-8)Neu5Ac(a2-3)[GalNAc(b1-4)]Gal(b1-4)Glc
Method in brief: as §1

[13] = molecular target: Neu5Ac(a2-8)Neu5Ac(a2-8)Neu5Ac(a2-3)[Gal(b1-3)GalNAc(b1-4)]Gal(b1-4)Glc
Method in brief: as §1

[14] = molecular target: Neu5Ac(a2-8)Neu5Ac(a2-8)Neu5Ac(a2-3)[GalNAc(b1-4)]Gal(b1-4)Glc
Method in brief: as §1

B1: Di AAL2 (Agrocybe aegerita) (protein)
chain: MTSNVITQDLPIPVASRGFADIVGFGLDGVVIGRNAVNLQPFLAVKNFAQNAGGWLTTKHVRLIADTTGTGKGDIVGFGNAGVYVSVNNGKNTFADPPKMVIANFGYDAGGWRVEKHLRYLADIRKIGRADIIGFGEKGVLVSRNNGGLNFGPATLVLKDFGYDAGGWRLDRHLRFLADVTGNGHLDIVGFGDKHVFISRNNGDGTFAPAKSVIDNFCIDAGGWKIGDHPRFVADLTGDGTADIIGCGKAGCWVALNNGGGVFGQVKLVINDFGTDKGWQAAKHPRFIADLTGNGRGDVVGFGNAGVYVALNNGDGTFQSAKLVLKDFGVQQGWTVSKHRRFVVDLTGDGCADIIGFGEKETLVSYNDGKGNFGPVKALTNDFSFSGGKWAPETTVCWMANLDSSRHPAPAPMTSNVITQDLPIPVASRGFADIVGFGLDGVVIGRNAVNLQPFLAVKNFAQNAGGWLTTKHVRLIADTTGTGKGDIVGFGNAGVYVSVNNGKNTFADPPKMVIANFGYDAGGWRVEKHLRYLADIRKIGRADIIGFGEKGVLVSRNNGGLNFGPATLVLKDFGYDAGGWRLDRHLRFLADVTGNGHLDIVGFGDKHVFISRNNGDGTFAPAKSVIDNFCIDAGGWKIGDHPRFVADLTGDGTADIIGCGKAGCWVALNNGGGVFGQVKLVINDFGTDKGWQAAKHPRFIADLTGNGRGDVVGFGNAGVYVALNNGDGTFQSAKLVLKDFGVQQGWTVSKHRRFVVDLTGDGCADIIGFGEKETLVSYNDGKGNFGPVKALTNDFSFSGGKWAPETTVCWMANLDSSRH
- glycan array binding signal (z-score) [1]: 5.09
- glycan array binding signal (z-score) [2]: 5.69
- glycan array binding signal (z-score) [3]: -0.333
- glycan array binding signal (z-score) [4]: -0.327
- glycan array binding signal (z-score) [5]: -0.313
- glycan array binding signal (z-score) [6]: -0.218
- glycan array binding signal (z-score) [7]: -0.336
- glycan array binding signal (z-score) [8]: -0.285
- glycan array binding signal (z-score) [9]: -0.319
- glycan array binding signal (z-score) [10]: -0.251
- glycan array binding signal (z-score) [11]: -0.302
- glycan array binding signal (z-score) [12]: -0.29
- glycan array binding signal (z-score) [13]: -0.297
- glycan array binding signal (z-score) [14]: -0.284

Reference: the supplement of paper PMC8728848
